This passage reports outcome and AC50 results from PubChem BioAssay (EPA / NIEHS).

Some structures have more than one record in an assay (separate samples or runs), and their calls can disagree. Activity calls are given as the source filed them. The calls were made as follows: active = hit-call score of the fitted dose curve at least 0.9, where 1 is the maximum; inactive = score below 0.9.

Chain of Tumor necrosis factor (Homo sapiens) (P01375 whole entry, looked up): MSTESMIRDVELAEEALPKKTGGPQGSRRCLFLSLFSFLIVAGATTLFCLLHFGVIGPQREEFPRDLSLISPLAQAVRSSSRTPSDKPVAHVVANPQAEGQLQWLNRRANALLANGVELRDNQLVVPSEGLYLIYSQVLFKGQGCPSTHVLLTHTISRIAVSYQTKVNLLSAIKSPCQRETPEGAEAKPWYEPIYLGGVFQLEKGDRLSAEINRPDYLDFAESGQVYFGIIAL

Read-out in this assay: Tumor necrosis factor (Homo sapiens) (UniProt P01375)
Description: BSK_LPS_TNFa: BioMAP Diversity Plus: LPS Assay for Tumour Necrosis Factor alpha (TNFa) Biomarker Activity (AID 2283085). Particulars: primary human HUVEC with PBMC; actives raise or lower the signal. How it is done:
BSK_LPS is a cell-based, multiplexed-readout assay that uses umbilical vein endothelium and peripheral blood mononuclear cells, a human vascular primary cell co-culture, with measurements taken at 24 hours after chemical dosing in a 96-well plate.BSK_LPS_TNFa is an assay component measured in the BSK_LPS assay. It measures TNF-a antibody related to regulation of gene expression using ELISA technology.Data from the assay component BSK_LPS_TNFa was analyzed into 1 assay endpoint. This assay endpoint, BSK_LPS_TNFa, was analyzed with bidirectional fitting relative to DMSO as the negative control and baseline of activity. Using a type of binding reporter, gain or loss-of-signal activity can be used to understand changes in the signaling as they relate to the gene TNF. Furthermore, this assay endpoint can be referred to as a primary readout, because this assay has produced multiple assay endpoints where this one serves a signaling function. To generalize the intended target to other relatable targets, this assay endpoint is annotated to the cytokine intended target family, where the subfamily is inflammatory factor.
The levels of cell surface (or secreted, indicated by the prefix "s") biomarker endpoints were measured by ELISA. Overt cytotoxicity to cells in confluent adherent cultures (all systems other than the BT system) was assessed by measuring total protein levels using sulforhodamine B (SRB) staining in parallel cultures at the time of biomarker measurements, indicated as SRB endpoints. For proliferation assays for adherent cell types, individual cell types are cultured at sub-confluence and relative cell numbers quantified by SRB staining at time points optimized for each system (48 h: 3C and CASM3C systems; 72 h: BT and HDF3CGF systems; 96 h: SAg system). SRB was performed by staining cells with 0.1% SRB after fixation with 10% TCA and reading wells at 560 nm.Viability and proliferation of PBMC (T cells) was quantified by Alamar Blue reduction for the SAg and BT systems. For PBMC viability (referred to as PBMC Cytotoxicity within the assay endpoint names), cells were plated (75,000/well in a 96-well plate) and then chemical samples added for 1 h before addition of activators, SEB and TSST-1 (20 ng/mL final concentration each). Cells were incubated for 90 h. Then, Alamar Blue (20 uL/well) (Invitrogen, Cat DAL1100) was added for 6 h, and the plates were read with a fluorescence microplate reader at 546/580 nm (excitation/emission). For PBMC proliferation, cells were plated and activated as above but incubated for only 16 h prior to addition of Alamar Blue. Plates were read after 6 h.
As to `Cc1cc(C(C)(C)c2ccc(O)c(C)c2)ccc1O`, the outcome was inactive.

With `Cc1ccc2nc3sc(=O)sc3nc2c1`, the outcome was inactive.

As to `O=c1oc2ccccc2c(O)c1C(CC(O)c1ccc(-c2ccc(Br)cc2)cc1)c1ccccc1` (stereo not given), the outcome was inactive.

As to `OCCN(CCO)CCO`, the result was inactive.

With `Cc1ccccc1OP(=O)(Oc1ccccc1C)Oc1ccccc1C`, the result was inactive.

Consider `CC(C)O.CC(C)O.OCCN(CCO)CCO.OCCN(CCO)CCO.[Ti]`, for which the outcome was inactive.

Turning to `Cc1cc(C)cc(C)c1`, the outcome was inactive.

Regarding `OC(Cc1ccccc1Cl)(Cn1cncn1)C1(Cl)CC1` (stereo not given), the result was inactive.

Regarding `N#Cc1cccnc1`, the result was inactive.

For `Clc1cccc(Cl)c1`, the result was inactive.

Regarding `Oc1cc(Cl)c(Cl)cc1Cl`, the result was inactive.

For `CCC(C)(C#N)N=NC(C)(C#N)CC` (stereo not given), the outcome was inactive.

As for `O=C(Cc1ccccc1)OCCc1ccccc1`, the result was inactive.

As a reminder, the AC50 is the concentration giving half of the maximal activity seen. On to `O=[N+]([O-])c1ccc(Nc2ccccc2)cc1`, for which the AC50 is 32.5 µM (active).

Regarding `c1ccc(-c2cccc(-c3ccccc3)c2)cc1`, the result was inactive.

For the molecule `CCOC(=O)CC(=O)CCl`, the concentration at half-maximal activity (AC50) was 34.9 µM (active).

As for `COc1ccccc1N`, the outcome was inactive.

In the case of `O=C(CCl)NCO`, the outcome was inactive.

On to `CCOP(=O)(OCC)SCCSCC`, for which the result was inactive.

Turning to `Oc1ccc(Cc2ccc(O)cc2)cc1`, the outcome was inactive.

In the case of `O=C(O)COc1cc(Cl)c(Cl)cc1Cl`, the outcome was inactive.

In the case of `Cc1ccccc1OP(=O)(Oc1ccccc1)Oc1ccccc1`, the outcome was inactive.

For `NC(=O)CCl`, the outcome was inactive.

For `CCCCN(CCCC)C(=S)[S-].CCCCN(CCCC)C(=S)[S-].[Ni+2]`, the result was inactive.

Regarding `Clc1cccc(Cl)c1Cl`, the outcome was inactive.

As for `Oc1cccc(-c2ccccc2)c1`, the result was inactive.

For the molecule `CCN(CC)C(=O)C(Cl)=C(C)OP(=O)(OC)OC`, the outcome was inactive.

With `O=S(=O)(c1ccc(Cl)cc1)c1cc(Cl)c(Cl)cc1Cl`, the outcome was inactive.

With `CCOP(=S)(OCC)OP(=S)(OCC)OCC`, the outcome was inactive.

`Cc1cc(Cl)ccc1N`: the outcome was inactive.

As for `Oc1c(Cl)cc(Cl)cc1Cl`, the outcome was inactive.

Regarding `C[C@]12CC[C@@H](O)C[C@@H]1CC[C@@H]1[C@@H]2CC[C@]2(C)C(=O)CC[C@@H]12`, the result was inactive.

Regarding `O=C1C=CC(=O)c2ccccc21`, the AC50 was 0.623 µM (active).

With `CC1(C)[C@H](C(=O)O[C@H](C#N)c2cccc(Oc3ccccc3)c2)[C@@H]1/C=C(\Cl)C(F)(F)F`, the result was inactive and the AC50 is 2.79 µM (active).

In the case of `Cc1cc(Cl)ccc1OC(C)C(=O)O` (stereo not given), the outcome was inactive.

On to `C#CCOC(=O)/C=C(C)/C=C/CC(C)CCCC(C)C` (stereo not given), for which the result was inactive.

On to `Cc1cccc(OP(=O)(Oc2cccc(C)c2)Oc2cccc(C)c2)c1`, for which the AC50 is 32.3 µM (active).

Take `CCCCCCCCCCCCc1cccc(S(=O)(=O)O)c1`: the outcome was inactive.

Turning to `Cc1c([N+](=O)[O-])c(C)c([N+](=O)[O-])c(C(C)(C)C)c1[N+](=O)[O-]`, the AC50 is 28 µM (active).
